Results as given in PubChem BioAssay (NCI).
The panel holds about 83,000 compounds, 20% with a hit somewhere; the sample as a whole holds those more often.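 Results are percent growth after 48 hours of single-concentration exposure. 100 means growth as in untreated cells, lower positive values show inhibition; negative values down to -100 show cell death.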 Active and inactive are the calls of the source. Rule for the calls: active = growth percent below 10; inactive = the rest.

Legend:
Experiment in all cases: NCI-60 one-dose screen, 48 h (100 = growth as untreated, 0 = no growth, -100 = all killed)
Conditions in all cases: 10 µM unless noted
SR leukemia = tested on: SR leukemia
RPMI-8226 leukemia = tested on: RPMI-8226 leukemia
OVCAR-8 ovarian = tested on: OVCAR-8 ovarian
OVCAR-5 ovarian = tested on: OVCAR-5 ovarian
OVCAR-4 ovarian = tested on: OVCAR-4 ovarian
SK-OV-3 ovarian = tested on: SK-OV-3 ovarian
IGROV1 ovarian = tested on: IGROV1 ovarian
OVCAR-3 ovarian = tested on: OVCAR-3 ovarian
HS 578T breast = tested on: HS 578T breast
NCI/ADR-RES ovarian = tested on: NCI/ADR-RES ovarian

Measured: growth

COc1cc(-c2cc3cc(O)ccc3oc2=O)cc(OC)c1OC
inactive: SR leukemia 84% | RPMI-8226 leukemia 91.7% | OVCAR-8 ovarian 93.8% | OVCAR-5 ovarian 88.8% | OVCAR-4 ovarian 97.3% | SK-OV-3 ovarian 102% | IGROV1 ovarian 98.7% | OVCAR-3 ovarian 114% | HS 578T breast 81.6% | NCI/ADR-RES ovarian 91.2%

O=C(/C=C/c1cccc2ccccc12)Nc1ncc(Cc2ccccc2)s1
active: RPMI-8226 leukemia 8.58% | OVCAR-4 ovarian 6.74% | OVCAR-3 ovarian -17.8% | NCI/ADR-RES ovarian -8.05%
inactive: SR leukemia 13.1% | OVCAR-8 ovarian 29% | OVCAR-5 ovarian 22.7% | SK-OV-3 ovarian 20.9% | IGROV1 ovarian 15.8% | HS 578T breast 12.7%

COc1cc2ncnc(Nc3ccc(Oc4ccnc(C)c4)c(C)c3)c2cc1NC(=O)CC1CCSS1 (stereo not given)
inactive: OVCAR-8 ovarian 25.4% | OVCAR-5 ovarian 45.2% | IGROV1 ovarian 20.6% | NCI/ADR-RES ovarian 31.9%
active: SR leukemia -37.6% | RPMI-8226 leukemia -18.6% | OVCAR-4 ovarian 6.57% | SK-OV-3 ovarian -86.9% | OVCAR-3 ovarian -81.4% | HS 578T breast -7.37%

Cn1cc(-c2csc(-c3cn(CCCN4CCCCC4)c4ccc(F)cc34)n2)c2cccnc21
inactive: SR leukemia 65.9% | RPMI-8226 leukemia 69.2% | OVCAR-8 ovarian 95.3% | OVCAR-5 ovarian 91.8% | OVCAR-4 ovarian 92.8% | SK-OV-3 ovarian 99.3% | IGROV1 ovarian 85.2% | OVCAR-3 ovarian 93.2% | HS 578T breast 82.5% | NCI/ADR-RES ovarian 89.5%

COc1ccc(C(=O)c2ccc(C)cc2)c(OC)c1OC
inactive: SR leukemia 56.6% | RPMI-8226 leukemia 88.7% | OVCAR-8 ovarian 90.4% | OVCAR-5 ovarian 93% | OVCAR-4 ovarian 99.7% | SK-OV-3 ovarian 79.3% | IGROV1 ovarian 71.6% | OVCAR-3 ovarian 66.7% | HS 578T breast 86.9% | NCI/ADR-RES ovarian 45.2%

CC(=O)OC[C@]12CC[C@@H](/C(C)=N/O)[C@@H]1[C@H]1CC[C@@H]3[C@@]4(C)CCCNC(C)(C)[C@@H]4CC[C@@]3(C)[C@]1(C)CC2
inactive: SR leukemia 51.8% | RPMI-8226 leukemia 49.2% | OVCAR-8 ovarian 73.3% | OVCAR-5 ovarian 103% | OVCAR-4 ovarian 53.9% | SK-OV-3 ovarian 62.9% | IGROV1 ovarian 88.9% | OVCAR-3 ovarian 65.7% | HS 578T breast 76% | NCI/ADR-RES ovarian 77.4%

CCOC(=O)C1OC1(c1ccccc1)c1ccccc1 (stereo not given)
inactive: SR leukemia 108% | RPMI-8226 leukemia 95.6% | OVCAR-8 ovarian 99.6% | OVCAR-5 ovarian 99.6% | OVCAR-4 ovarian 121% | SK-OV-3 ovarian 112% | IGROV1 ovarian 99.6% | OVCAR-3 ovarian 106% | HS 578T breast 114% | NCI/ADR-RES ovarian 105%

C=C(C)[C@@H]1CC[C@]2(C(=O)N3CCN(CC)CC3)CC[C@]3(C)[C@H](CC[C@@H]4[C@@](C)(CCC(=O)N5CCN(CC)CC5)[C@H](C(=C)C)CC[C@]43C)[C@@H]12
active: SR leukemia 5.68%
inactive: RPMI-8226 leukemia 22.3% | OVCAR-8 ovarian 78.3% | OVCAR-5 ovarian 72.3% | OVCAR-4 ovarian 77.4% | SK-OV-3 ovarian 95.5% | IGROV1 ovarian 73.6% | OVCAR-3 ovarian 60.5% | HS 578T breast 80.8% | NCI/ADR-RES ovarian 67.6%

O=C(NC(Cc1cn(Cc2ccccc2)cn1)C(=O)O)OCC1c2ccccc2-c2ccccc21 (stereo not given)
inactive: SR leukemia 85.1% | RPMI-8226 leukemia 114% | OVCAR-8 ovarian 103% | OVCAR-5 ovarian 105% | OVCAR-4 ovarian 106% | SK-OV-3 ovarian 109% | IGROV1 ovarian 105% | OVCAR-3 ovarian 105% | HS 578T breast 98% | NCI/ADR-RES ovarian 104%

Cc1[c-]onc1C.Cc1[c-]onc1C.[Ag].[Ag].[NH-]S(=O)(=O)c1ccc(N=Nc2cc(N=Nc3ccc(S([NH-])(=O)=O)cc3)c3c(NC(=O)C(Cl)Cl)cccc3c2OC(=O)C(Cl)Cl)cc1
inactive: SR leukemia 81.4% | RPMI-8226 leukemia 80.4% | OVCAR-8 ovarian 69.1% | OVCAR-5 ovarian 125% | OVCAR-4 ovarian 93.9% | SK-OV-3 ovarian 111% | IGROV1 ovarian 73% | OVCAR-3 ovarian 59.7% | HS 578T breast 85.2% | NCI/ADR-RES ovarian 96.9%

CCN(CC)CCCCCNc1cc(OC(=O)c2ccccc2)cc2cccnc12
inactive: RPMI-8226 leukemia 100% | OVCAR-8 ovarian 121% | OVCAR-5 ovarian 121% | OVCAR-4 ovarian 80.9% | SK-OV-3 ovarian 108% | IGROV1 ovarian 105% | OVCAR-3 ovarian 51.6% | HS 578T breast 103% | NCI/ADR-RES ovarian 99.3%
active: SR leukemia -38.1%

COc1ccc(-c2c(-c3nc4ccc(N5CCOCC5)cc4[nH]3)[nH]c(C)c2C(C)=O)cc1
active: RPMI-8226 leukemia 3.61%
inactive: SR leukemia 47.8% | OVCAR-8 ovarian 50.5% | OVCAR-5 ovarian 48.2% | OVCAR-4 ovarian 45.1% | SK-OV-3 ovarian 27.7% | IGROV1 ovarian 23.8% | OVCAR-3 ovarian 46% | HS 578T breast 22.3% | NCI/ADR-RES ovarian 38.7%

C[C@H]1OC(=O)/C=C/[C@@H](O)[C@@H](O)CCCCCCCC[C@@H]1O
inactive: SR leukemia 118% | RPMI-8226 leukemia 101% | OVCAR-8 ovarian 89.6% | OVCAR-5 ovarian 95.6% | OVCAR-4 ovarian 101% | SK-OV-3 ovarian 94.9% | IGROV1 ovarian 103% | OVCAR-3 ovarian 109% | HS 578T breast 101% | NCI/ADR-RES ovarian 98.1%

N#CCCCCCn1c2ccccc2c2c3[nH]c(=O)[nH]c(=O)c3c3c4ccccc4n(CCCCCC#N)c3c21
inactive: SR leukemia 20.3% | RPMI-8226 leukemia 53.4% | OVCAR-8 ovarian 27.4% | OVCAR-5 ovarian 92.4% | OVCAR-4 ovarian 58.7% | SK-OV-3 ovarian 72.7% | IGROV1 ovarian 22.4% | OVCAR-3 ovarian 49.2% | HS 578T breast 51.6% | NCI/ADR-RES ovarian 89.4%

N#Cc1cnc2cc(OC[C@@H](O)CO)c(NC(=O)CC3CSSC3)cc2c1Nc1ccc(OCc2cccc(F)c2)c(Cl)c1
active: SR leukemia 1.96% | RPMI-8226 leukemia -29.7% | OVCAR-8 ovarian -48.2% | OVCAR-5 ovarian -72.8% | OVCAR-4 ovarian -64.4% | SK-OV-3 ovarian -86.2% | IGROV1 ovarian -56% | OVCAR-3 ovarian -81.3% | HS 578T breast -39.8%
inactive: NCI/ADR-RES ovarian 85.9%

CCN(CC)CCCCCCNc1ccnc2cc(Cl)ccc12
inactive: SR leukemia 28.2% | RPMI-8226 leukemia 130% | OVCAR-8 ovarian 117% | OVCAR-5 ovarian 112% | OVCAR-4 ovarian 75.2% | SK-OV-3 ovarian 98.2% | IGROV1 ovarian 124% | OVCAR-3 ovarian 84.6% | HS 578T breast 92.4% | NCI/ADR-RES ovarian 104%

O=C1c2cc3c(cc2-c2c1c1ccc(F)cc1c(=O)n2CCCN1CCOCC1)OCO3
active: SR leukemia 4.41%
inactive: RPMI-8226 leukemia 46.1% | OVCAR-8 ovarian 47% | OVCAR-5 ovarian 78.9% | OVCAR-4 ovarian 78.5% | SK-OV-3 ovarian 20.1% | IGROV1 ovarian 77.5% | OVCAR-3 ovarian 85.7% | HS 578T breast 100% | NCI/ADR-RES ovarian 36.6%

Nc1nc2c3ccncc3cc(-c3cccc(Cl)c3)c2c2cnccc12
active: SR leukemia 9.04% | RPMI-8226 leukemia 5.57%
inactive: OVCAR-8 ovarian 24.1% | OVCAR-5 ovarian 61.2% | OVCAR-4 ovarian 65.6% | SK-OV-3 ovarian 61.9% | IGROV1 ovarian 59% | OVCAR-3 ovarian 54.6% | HS 578T breast 35.5% | NCI/ADR-RES ovarian 30.6%

COc1cccc(-c2nn(-c3ccccc3)cc2-c2ccnc(NCCNS(=O)(=O)c3ccc(Cl)cc3)c2)c1
active: SR leukemia -5.49% | RPMI-8226 leukemia 9%
inactive: OVCAR-8 ovarian 31.1% | OVCAR-5 ovarian 56.2% | OVCAR-4 ovarian 35.9% | SK-OV-3 ovarian 44.9% | IGROV1 ovarian 39.3% | OVCAR-3 ovarian 40.6% | HS 578T breast 54.3% | NCI/ADR-RES ovarian 27.9%

Cc1cc(N2CCCCC2)nc(N(CCNc2ccnc3cc(Cl)ccc23)Cc2ccco2)n1
inactive: OVCAR-8 ovarian 22.3% | OVCAR-5 ovarian 50.2% | OVCAR-4 ovarian 43.2% | SK-OV-3 ovarian 77.9% | IGROV1 ovarian 18.1% | HS 578T breast 51.4% | NCI/ADR-RES ovarian 10.5%
active: SR leukemia -15.8% | RPMI-8226 leukemia -36.5% | OVCAR-3 ovarian -40%

COC(=O)[C@]12CC[C@@H](C)[C@H](C)[C@@H]1C1=CC[C@@H]3[C@@]4(C)C(c5ncon5)=C[C@@](C)(CO)C4=CC[C@@]3(C)[C@]1(C)CC2
inactive: SK-OV-3 ovarian 68.9% | HS 578T breast 12.5%
active: SR leukemia -15.5% | RPMI-8226 leukemia -32.4% | OVCAR-8 ovarian -6.22% | OVCAR-5 ovarian -56.2% | OVCAR-4 ovarian 5.83% | IGROV1 ovarian -10.8% | OVCAR-3 ovarian -86.8% | NCI/ADR-RES ovarian 6.21%

Cn1nc(-c2ccccc2)c2c(-c3ccccc3)onc2c1=O
inactive: SR leukemia 26.4% | RPMI-8226 leukemia 24.9% | OVCAR-8 ovarian 51.9% | OVCAR-5 ovarian 66.5% | OVCAR-4 ovarian 72.1% | SK-OV-3 ovarian 13.3% | IGROV1 ovarian 51.3% | OVCAR-3 ovarian 12.2% | HS 578T breast 15.8% | NCI/ADR-RES ovarian 45.8%

O=C(NO)c1ccc(Cn2c(=O)n(CCc3ccc(O)cc3)c(=O)c3ccccc32)cc1
inactive: SR leukemia 16.5% | RPMI-8226 leukemia 31.6% | OVCAR-8 ovarian 36.2% | OVCAR-5 ovarian 86% | OVCAR-4 ovarian 56.4% | SK-OV-3 ovarian 86.7% | IGROV1 ovarian 74.9% | OVCAR-3 ovarian 18.9% | HS 578T breast 58.8% | NCI/ADR-RES ovarian 92.8%

Cc1nn2c(-c3nc4cc(Cl)c(Cl)cc4[nH]3)c(-c3ccc(F)cc3)nc2s1
active: OVCAR-8 ovarian 8.25% | OVCAR-4 ovarian -60% | SK-OV-3 ovarian -73.1% | OVCAR-3 ovarian -13.2% | HS 578T breast 1.04%
inactive: SR leukemia 41.1% | RPMI-8226 leukemia 20.6% | OVCAR-5 ovarian 23.8% | IGROV1 ovarian 21.2% | NCI/ADR-RES ovarian 21.4%
